# Source: PubChem BioAssay
# FBPA coupling cs: qHTS Assay for Inhibitors of Fructose-1,6-bisphosphate Aldolase from Giardia Lamblia: Coupling assay counterscreen. coupling enzyme system counterscreen, AmpLite Red fluorescence. activity change, negative = inhibition, % at 58.2 µM, hits read low. actives 0.67% (n = 290,000). AID 2472, 2010; in the data active means activity change below about -30%
#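 Coupling enzymes only (glyceraldehyde-3-phosphate) + compound, at 57.5 uM final, 10 min RT; add substrate/coupling/AmpLite Red mix, 20 min RT; fluorescence ex 525/em 598 nm. Actives flag coupling-system interference.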
# HTT ATP protect: qHTS Multiplex Assay to Identify Dual Action Probes in a Cell Model of Huntington: Cytoprotection (ATP); actives 0.14% (n = 230,000); Potency, µM (doses to about 56.4 µM), usual class: activators; PC12 HTT-Q103 induced, cytoprotection, ATP luminescence, 40 h; further: nearly all actives have a fitted effect of over 45% in size
#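 ATP quantification (ATPlite) reports survival of PC12 cells in which tebufenozide, 100 nM final, switches on Htt exon 1 with 103 glutamines linked to GFP; compounds are titrated.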
# HTT aggregate: qHTS Multiplex Assay to Identify Dual Action Probes in a Cell Model of Huntington: Aggregate Formation (GFP); PC12 HttQ103-GFP aggregates, Acumen cytometry, 40 h; Potency, µM (top dose mostly 46.1 µM), usual class: inhibitors; actives 1.1% (n = 220,000); further: nearly all actives have a fitted effect of over 60% in size
#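 Using laser scanning cytometry, GFP-positive aggregates were counted after lysis of PC12 cells induced with 100 nM tebufenozide to express HTT exon 1 Q103–GFP. Compounds were tested in titration.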
# JMJD2E inh: qHTS Assay for Inhibitors of Human Jumonji Domain Containing 2E (JMJD2E); Lysine-specific demethylase 4E (Homo sapiens), B2RXH2; actives 1.6% (n = 230,000); AID 2147, 2009; JMJD2E catalytic domain, FDH-coupled NADH fluorescence (FDH is formaldehyde dehydrogenase); Potency, µM (series often up to 57.1 µM), hits mostly inhibitors; active means well fitted inhibition curve with a large enough effect, not every such curve was filed as active; inconclusive means small, poorly fitted or top-dose-only effect, or another doubt; inactive means no such curve, though single readings can be large or run the other way; further: nearly all actives have a fitted effect of over 50% in size
# Target sequence (B2RXH2 1-337 limits assumed): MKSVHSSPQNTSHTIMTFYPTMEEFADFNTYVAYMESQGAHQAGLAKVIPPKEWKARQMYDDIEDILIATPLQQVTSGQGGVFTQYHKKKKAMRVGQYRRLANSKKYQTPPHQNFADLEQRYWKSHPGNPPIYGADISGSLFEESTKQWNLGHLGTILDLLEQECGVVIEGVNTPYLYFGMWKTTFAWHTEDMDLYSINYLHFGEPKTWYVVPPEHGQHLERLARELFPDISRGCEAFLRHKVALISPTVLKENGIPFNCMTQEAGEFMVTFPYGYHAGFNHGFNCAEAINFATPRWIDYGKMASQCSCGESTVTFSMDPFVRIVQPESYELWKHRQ
# RGS12 GoLoco inh: qHTS Assay for Inhibitors of RGS12 GoLoco Motif Activity (Red Fluorophore). Potency, µM (doses to about 61.6 µM), usual class: inhibitors. actives 0.44% (n = 230,000). AID 880, 2007. Gai1:RGS12 GoLoco peptide FP, rhodamine, 10 min. Guanine nucleotide-binding protein G(i) subunit alpha-1 (Homo sapiens), P63096; active means well fitted inhibition curve with a large enough effect, not every such curve was filed as active; inactive means no such curve, though single readings can be large or run the other way; further: nearly all actives have a fitted effect of over 30% in size
# Target sequence (P63096 whole entry, looked up): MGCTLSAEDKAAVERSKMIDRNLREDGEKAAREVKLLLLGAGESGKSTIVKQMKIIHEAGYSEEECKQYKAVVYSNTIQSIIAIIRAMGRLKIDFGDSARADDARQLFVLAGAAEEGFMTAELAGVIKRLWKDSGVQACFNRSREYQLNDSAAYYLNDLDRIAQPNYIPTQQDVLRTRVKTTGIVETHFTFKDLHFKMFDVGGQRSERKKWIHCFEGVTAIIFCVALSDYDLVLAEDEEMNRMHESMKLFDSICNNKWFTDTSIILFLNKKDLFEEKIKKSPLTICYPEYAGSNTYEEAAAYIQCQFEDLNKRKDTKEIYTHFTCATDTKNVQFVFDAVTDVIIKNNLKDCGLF
# VDR inh: Inhibitors of the vitamin D receptor (VDR): qHTS | Vitamin D3 receptor (Homo sapiens), P11473 | VDR-SRC2-3 peptide fluorescence polarization, 2 h | Potency, µM, most hits filed as inhibitors | actives 0.93% (n = 400,000)
#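 The screen uses fluorescence polarization to detect compounds that interfere with recruitment of the SRC2-3 coactivator peptide to VDR; plates are read after 2 h at room temperature.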
# Numbers stand for hits; i = inactive; ? = inconclusive; nt = no result given; ! = a repeat was not active; [ ] = remark or other dose. In the library only some 2.3% were active in any assay of this set; here they are far more common. Unless noted, the call rests on the fitted dose curve; in most records, active means well fitted curve in the direction sought with a large enough effect; inconclusive means small, poorly fitted or top-dose-only effect, or another doubt; inactive means no such curve, though single readings can be large; an effect the other way counts as inactive or inconclusive.
SMILES,FBPA coupling cs,HTT ATP protect,HTT aggregate,JMJD2E inh,RGS12 GoLoco inh,VDR inh
O=C1C=CC(=O)N1c1cccc(-c2ccccc2)c1,i,i[10 µM],?,i,i,44.7µM
CC1=C(SCc2ccccc2)C(=O)c2ccccc2C1=O,nt,nt,nt,nt,nt,14µM
Nc1ncnc2c1ncn2[C@@H]1O[C@@H](COP(=O)(O)OP(=O)(O)OP(=O)(O)OP(=O)(O)OC[C@@H]2O[C@@H](n3cnc4c(N)ncnc43)[C@@H](O)[C@H]2O)[C@H](O)[C@@H]1O,nt,i[1.9 µM],nt,nt,nt,nt
CN1C(=O)CC(Nc2cccc3cccc(N)c23)C1=O (stereo unspecified),-41,i,?,?,i,i
O=C1/C(=C/c2cccs2)SC(=S)N1NS(=O)(=O)c1ccccc1,i,i[10 µM],i[9.22 µM],i,i,i
CCOC(=O)CC(=O)CSc1nc(C)nc2c1oc1ccccc12,i,i,1.1µM,?,i,i
Cc1ccc(/C=C2\S/C(=N/S(=O)(=O)c3cccs3)NC2=O)cc1,i,i[10 µM],i[9.22 µM],i,i,i
Cc1ccc(NC(=O)/C(C#N)=C/c2cc(C)n(-c3ccc(F)cc3)c2C)cc1C,nt,nt,nt,nt,nt,i
CN(CC(=O)Nc1ccc(Cl)c(C(F)(F)F)c1)C(=O)CNC(=O)C1CCCCC1,nt,nt,nt,nt,nt,i
NC(=O)COC(=O)c1oc2ccccc2c1CSc1ccc(Cl)cc1,i,i[10 µM],11µM,i,i,i
COc1cc2ncnc(Nc3cccc(Br)c3)c2cc1OC,i,i[1.9 µM],nt,?,i,i
CCCN1CCN(c2ncnc3scc(C4COc5ccccc5O4)c23)CC1 (stereo unspecified),i,i[10 µM],i,i,i,i
COC(=O)c1cc(=O)nc2sc(-c3ccc(F)cc3)nn12,i,i,i,?,nt,45µM
CC(=O)NCCNc1ncnc2ccc(-c3cccc(NS(C)(=O)=O)c3)cc12,i,i,nt,nt,i,44.7µM
c1ccc(CCNc2ccnc3cc4ccccc4cc23)cc1,-44,i,?,?,i,i
COc1ccc(-c2nnn(CC(=O)N(CC(=O)NC3CCCC3)c3ccccc3)n2)cc1OC,i,nt,nt,i,i,79.4µM
COc1ccccc1/C=C\C(=O)NCC(=O)N/N=C/c1cccc(OC)c1O,i,nt,nt,nt,nt,i
c1ccc(-c2cc3cc4c(cc3cn2)OCO4)cc1,nt,nt,nt,nt,nt,i
CCOC(=O)c1c(C)oc2c1c(C(c1cccnc1)N1CCCCC1)c(O)c1ccccc12 (stereo unspecified),-36.3,i,i,?,i,i
Cc1cccc(NC(=O)Cn2ncc3c4ccccc4n(Cc4ccccc4)c3c2=O)c1C,nt,nt,nt,nt,nt,i
O=C(OCN1C(=O)c2ccccc2C1=O)c1cccc(S(=O)(=O)N2CCOCC2)c1,nt,nt,nt,nt,nt,i
O=C(Cn1cnc([N+](=O)[O-])n1)N/N=C/c1cc(Cl)ccc1O,i,i,11µM,22µM,i,i
CCN(CC)S(=O)(=O)c1ccc(N/N=C/c2cc(OC)ccc2O)nc1,i,i[10 µM],2.82µM,12.6µM,i,i
c1ccc(CNc2ncnc3c2oc2ccccc23)nc1,i,i,i,i,i,i
O=C(Nc1cccc(C(F)(F)F)c1)Nc1cc(Cl)ccc1C(=O)O,i,nt,nt,nt,nt,50µM
SMILES,FBPA coupling cs,HTT ATP protect,HTT aggregate,JMJD2E inh,RGS12 GoLoco inh,VDR inh
Oc1ccc(/C=N\Nc2nncc(-c3ccccc3)n2)cc1,i,i[10 µM],i[9.22 µM],?,i,i
CO[C@@H]1/C=C\O[C@]2(C)Oc3c(C)c(O)c4c(O)c(c(/C=N\N5CCN(C)CC5)c(O)c4c3C2=O)NC(=O)/C(C)=C\C=C/[C@H](C)[C@H](O)[C@H](C)[C@H](O)[C@H](C)[C@H](OC(C)=O)[C@@H]1C,nt,i,nt,nt,nt,nt
COc1cc(NCCCC(C)N)c2ncccc2c1 (stereo unspecified),-57.6,i[10 µM],17.8µM!,?,28.2µM,44.7µM!
CN(CC(=O)Nc1ccc(Cl)c(C(F)(F)F)c1)C(=O)/C=C/c1cccs1,nt,nt,nt,nt,nt,i
CC(=O)OC1=C(C#N)Cn2ccc3cccc1c32,-41,i,i,?,i,nt
COc1ccc(NC(=O)COC(=O)Cc2ccccc2[N+](=O)[O-])cc1OC,i,i,i,i,i,i
CCOC(=O)C1CCC(CN(Cc2ccc(Cl)cc2)S(=O)(=O)c2ccc(Br)cc2)CC1 (stereo unspecified),nt,nt,nt,nt,nt,i
CCCc1c(OCCCCc2nn[nH]n2)ccc(C(C)=O)c1O,i,i,i,i,i,44.7µM
Cc1ccc2c(c1)nnn2C1CCN(S(=O)(=O)c2ccc(C(=O)N3C(C)CCCC3C)cc2)CC1 (stereo unspecified),nt,i,13µM,i,i,i
COc1ccc(Br)cc1CNc1ccc(N2CCOCC2)cc1,i,nt,nt,nt,nt,i
CC1(C)CC(NS(=O)(=O)c2ccc(Cl)cc2)CC(C)(C)N1,i,nt,nt,nt,nt,89µM
CC1CC(OC(=O)C2CCN(S(=O)(=O)c3ccc(F)cc3)CC2)C(=O)O1 (stereo unspecified),nt,nt,nt,nt,nt,i
CCOC(=O)c1c(-c2ccc(OC)cc2)nc2nonc2c1N,i,0.708µM,?,i,i,i
C=CCn1c(O)c(CN2CCOCC2)c(C)c(C#N)c1=O,-31,i[10 µM],i,?,i,i
Oc1ccc2ccccc2c1CN1CCOCC1,i,i[10 µM],i[9.22 µM],?,i,?
C#CCNC(=O)C1=C[C@H](c2ccc(Br)cc2)C[C@H](OCc2ccc(CO)cc2)O1,i,i[10 µM],i[9.22 µM],i,i,i
N=C1/C(=C\c2ccc(SCc3ccco3)o2)C(=O)N=C2SC=NN12,i,i,i,28µM,i,i
COc1ccc(-c2ccc(N)[n+](CCCC(=O)O)n2)cc1,i,?,nt,i,i,i
COCCCN(Cc1cccs1)S(=O)(=O)c1csc(C(N)=O)c1,nt,nt,nt,nt,nt,i
CCOc1ccc(S(=O)(=O)Nc2cc(SCC(=O)O)c(O)c3ccccc23)cc1,-62,nt,nt,nt,nt,18µM
CC(C)n1c(=S)[nH]c2c1c(=O)[nH]c(=O)n2C,i,i,i,7.9µM,10µM,?
